# According to PubChem BioAssay (NCI):
# This is part of a sample that, as a whole, favours compounds with a hit. Of some 79,000 tested, about 15% had one in any assay. A number with no mark means an inactive call. Activity calls are given as the source filed them. Rule as the data show it: active = growth inhibition above about 70%; inactive = the rest.
# What was measured:
# [1] = NCI Yeast Anticancer Drug Screen. Data for the rad50 strain (AID 155);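 also: 0% = growth of vehicle-only cultures of the same strain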; settings: S. cerevisiae rad50 strain growth inhibition, stronger effect = higher value
# Outline: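 Compounds were tested on a yeast strain with an engineered DNA damage repair alteration; the reported value is growth inhibition normalised to vehicle treatment.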
# [2] = NCI Yeast Anticancer Drug Screen. Data for the mec2-1 strain (AID 157); settings: S. cerevisiae mec2-1 strain, stronger effect = higher value
# Outline: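 Strain: mec2-1 (DNA repair/cell cycle alteration). Compound exposure, then growth measured; inhibition expressed relative to vehicle.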
# [3] = NCI Yeast Anticancer Drug Screen. Data for the sgs1 mgt1 strain (AID 161);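 also: 0% = growth of cultures given vehicle only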; settings: S. cerevisiae sgs1 mgt1 strain, stronger effect = higher value
# Outline: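 Test agents were incubated with a DNA-repair-mutant yeast strain. Growth was then read and compared against vehicle-treated controls.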
# [4] = NCI Yeast Anticancer Drug Screen. Data for the cln2 rad14 strain (AID 165);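 also: 0% = growth equal to vehicle treated cultures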; settings: S. cerevisiae cln2 rad14 strain, stronger effect = higher value
# Outline: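 Compounds are applied to the cln2 rad14 yeast strain, and growth is then compared with that of vehicle-treated cultures to give inhibition.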
# [5] = NCI Yeast Anticancer Drug Screen. Data for the bub3 strain (AID 167); settings: S. cerevisiae bub3 mutant strain, stronger effect = higher value
# Outline: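 Growth of a checkpoint-deficient yeast mutant is measured after compound exposure. Values represent inhibition relative to vehicle.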
# [6] = NCI Yeast Anticancer Drug Screen. Data for the mlh1 rad18 strain (AID 175); settings: S. cerevisiae mlh1 rad18 strain growth inhibition, stronger effect = higher value
# Outline: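 Read-out is yeast growth inhibition, calculated against vehicle-only controls. The compound was applied to a strain engineered with DNA damage repair alterations.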
# [7] = at 5.0 µM (retest, dose inferred, filed as 0.5)
# [8] = at 50.0 µM (retest, dose inferred, filed as 5.0)
SMILES,"growth inhibition [1, 7]","growth inhibition [1, 8]",growth inhibition ([1]; at 50.0 µM),"growth inhibition [2, 7]","growth inhibition [2, 8]",growth inhibition ([2]; at 50.0 µM),"growth inhibition [3, 7]","growth inhibition [3, 8]",growth inhibition ([3]; at 50.0 µM),"growth inhibition [4, 7]","growth inhibition [4, 8]",growth inhibition ([4]; at 50.0 µM),"growth inhibition [5, 7]","growth inhibition [5, 8]",growth inhibition ([5]; at 50.0 µM),"growth inhibition [6, 7]","growth inhibition [6, 8]",growth inhibition ([6]; at 50.0 µM)
C[N+]1(c2ccccc2)C=C(c2ccccc2)SC1=S (configuration not stated),7%,86% (active),67.8%,25%,68%,20.6%,-8%,36%,60.5%,1%,10%,23.4%,13%,67%,54.8%,12%,75% (active),74.8% (active)
CCOC(=O)N1CCN(CCCCCCOc2c(Cl)cc(Cl)cc2Cl)CC1,45%,98% (active),98.7% (active),41%,99% (active),96.1% (active),71% (active),99% (active),92% (active),58%,98% (active),98.4% (active),64%,98% (active),97.2% (active),49%,99% (active),98.2% (active)
O=C1c2cccc(O)c2C(=O)c2c(O)cc(CO)cc21,58%,92% (active),87% (active),52%,94% (active),90.3% (active),61%,93% (active),90.5% (active),23%,81% (active),88% (active),54%,91% (active),89.4% (active),82% (active),97% (active),90.8% (active)
COc1ccc2c(c1)nc1cc(Cl)ccc1[n+]2C,8%,97% (active),82.2% (active),2%,95% (active),52.5%,-5%,97% (active),74.1% (active),0%,97% (active),64.4%,9%,93% (active),86.3% (active),5%,97% (active),85.3% (active)
COC1CC(OC(=O)c2ccccc2)C2OC(c3ccccc3)OCC2O1 (configuration not stated),3%,26%,42.5%,2%,18%,8.35%,1%,44%,63.3%,7%,39%,-3.35%,24%,80% (active),15.2%,6%,36%,6.15%
CC(=O)N/N=C1/CC[C@@]2(C)C(=CC[C@H]3C4CCC(C(C)CCCC(C)C)[C@@]4(C)CCC32)C1(C)C (some centres not stated),-23%,79% (active),31.6%,-14%,83% (active),6.35%,-7%,84% (active),24.8%,-11%,74% (active),55.1%,-10%,70% (active),29.6%,-12%,90% (active),1.3%
C[N+](C)([O-])CCC=C1c2ccccc2CCc2ccccc21,10%,46%,62.5%,12%,9%,28.4%,-2%,33%,7.75%,-20%,21%,12.5%,3%,33%,73.5% (active),4%,33%,33.5%
Cc1nn(C(=O)c2ccccc2O)c2c1C(c1ccc3ccccc3c1O)SC(N)=N2 (configuration not stated),8%,97% (active),97.1% (active),0%,95% (active),92.5% (active),-4%,96% (active),96.8% (active),-9%,59%,92.1% (active),-13%,97% (active),97.8% (active),9%,98% (active),97.7% (active)
CCCCOc1ccc(CC(O)CN2CCCCC2C)cc1 (configuration not stated),22%,49%,75.2% (active),21%,51%,52.5%,33%,61%,78% (active),36%,57%,73.7% (active),36%,71% (active),85.6% (active),24%,60%,51%
CC12C(=O)N(CC(=O)O)C(=O)C1(C)C1c3ccccc3C2c2ccc3ccccc3c21 (configuration not stated),7%,97% (active),98.7% (active),1%,98% (active),95.9% (active),2%,98% (active),99% (active),-8%,99% (active),99% (active),1%,96% (active),95.6% (active),0%,98% (active),95.8% (active)
CC(C)c1cc2c(cc1O)C[C@@]1(O)CCCC(C)(C)C1CC2 (some centres not stated),8%,97% (active),90.6% (active),3%,97% (active),92.3% (active),3%,92% (active),91.2% (active),-16%,96% (active),90% (active),7%,96% (active),91.2% (active),10%,95% (active),90.2% (active)
[Cu+2].[O-]/N=C/c1cccc(O)c1[O-].[O-]/N=C/c1cccc(O)c1[O-],-16%,99% (active),93.8% (active),-14%,99% (active),96.7% (active),-14%,99% (active),96.8% (active),-12%,98% (active),94.8% (active),-20%,99% (active),97.7% (active),-4%,98% (active),94% (active)
C=C(C)COc1cc(NC(=S)OC(C)C)ccc1Cl,16%,90% (active),51.8%,16%,93% (active),83.8% (active),8%,88% (active),90.1% (active),6%,86% (active),88.2% (active),20%,93% (active),88.3% (active),12%,92% (active),83.6% (active)
Clc1ccc(/C=N\Nc2ccccc2)c(Cl)c1,4%,99% (active),76.8% (active),1%,99% (active),44.9%,-1%,98% (active),30.1%,2%,86% (active),-6.9%,-2%,99% (active),31.7%,1%,99% (active),66.4%
CSC1=NSC(c2ccccc2)=C(c2ccccc2)S1,7%,9%,7.95%,-15%,10%,-1.45%,-11%,0%,27.8%,33%,88% (active),62.5%,9%,43%,43.1%,5%,16%,10.2%
CCOc1ccc2c(c1)[n+]([O-])c(S(=O)(=O)c1ccc(C)cc1)c(N)[n+]2[O-],-5%,63%,91.2% (active),18%,77% (active),48.3%,30%,88% (active),90.8% (active),13%,55%,90.3% (active),37%,97% (active),93.3% (active),20%,85% (active),94.2% (active)
O=CNc1ccc(Oc2ccc(NC=O)cc2)cc1,-1%,-18%,3.6%,-18%,-19%,6.75%,1%,1%,1.45%,-1%,7%,61.3%,-2%,-15%,-6.45%,17%,-5%,30.6%
COc1ccc(/C(C#N)=C(/N)SCc2ccccc2Cl)cc1,-3%,14%,90.9% (active),-2%,14%,64.9%,10%,36%,97.2% (active),-7%,15%,66.8%,3%,49%,83.5% (active),-1%,34%,90% (active)
O[C@H]1c2cccn2-c2ccccc2S[C@H]1c1ccccc1,12%,99% (active),98.8% (active),-6%,99% (active),98.8% (active),3%,97% (active),98.8% (active),6%,99% (active),98.8% (active),10%,98% (active),98.5% (active),-4%,99% (active),99% (active)
